Measured values from PubChem BioAssay AID624256 (NMMLSC, 2012).
Where “and” joins values, the source holds several entries; their conditions need not be identical. Identical values can stand only once. Out of some 360,000 compounds screened, about 3,700 (1%) were called active. Inconclusive results (about 2%) are left out.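 Rule for the calls: active = normalized GFP-positive differentiation at or above the plate's own cutoff, the solvent-only control mean plus 3 SD; inconclusive = no clear call, values can overlap the other calls; inactive = the rest.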 For the sample, actives were picked, then their nearest neighbours and some compounds at random.

test: HoxA9-arrested leukemia cell differentiation promoters – flow cytometry, MLPCN library, primary screen (AID 624256); conditions: ER-HoxA9 myeloid progenitors, lysozyme-GFP differentiation, at 10 µM; GFP+ MAC1+ double positive: measured here: differentiation confirmed by MAC1 staining, stronger effect = higher value; normalized GFP-positive differentiation: stronger effect = higher value;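 for GFP+ MAC1+ double positive: cells exposed to compound for four days before flow analysis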;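 for normalized GFP-positive differentiation: cells exposed to compound for four days before flow analysis; 0% = DMSO wells and 100% = fulvestrant positive control at 5 µM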

Compound	GFP+ MAC1+ double positive	outcome	normalized GFP-positive differentiation
O=C(Cn1cc(-c2nnnn2-c2ccc(Cl)cc2)c(=O)c2ccccc21)c1ccccc1	7.2%		37.5% (active)
CNC(=S)NNC(=O)c1oc2nc(-c3ccccc3)cc(-c3ccco3)c2c1N	2.3%	inactive	
COc1ccc(CNC(=O)C2(CC3CC(c4ccccc4)=NO3)CCN(C(=O)c3cccc(O)c3)CC2)cc1 (stereo unspecified)	1.8%	inactive	
Cc1cc(C(=O)N2CCCC2(C)C(=O)O)c(C)o1 (stereo unspecified)	1.3%	inactive	
CC(=O)C[C@@H]1OC[C@H](CO)N1S(=O)(=O)c1ccc(C)cc1	2.1%	inactive	
O=C1Nc2cc(C(=O)N3CCN(c4ccc(F)cc4)CC3)ccc2NC1CSCc1cccc(F)c1 (stereo unspecified)	10.1%		56.9% (active)
CC1(C(=O)NS(=O)(=O)c2ccccc2)CCN1C(=O)C1CCCCC1 (stereo unspecified)	1.3%	inactive	
O=C(c1ccccc1)N1CCC(CC2CC(c3ccc(Cl)cc3)=NO2)(C(=O)NCC2CCCCC2)CC1 (stereo unspecified)	1.5%	inactive	
CC(OC(=O)c1ccc(Cl)cc1O)C(=O)NCCC1=CCCCC1 (stereo unspecified)	0.3%	inactive	
O=C(COC(=O)Cn1cnc2ccccc2c1=O)NCc1ccccc1Cl	0.9%	inactive	
CO[C@@H]1CN(C)C(=O)c2cc(NC(=O)Nc3cc(F)ccc3F)ccc2OC[C@H](C)N(C(=O)c2ccccn2)C[C@@H]1C	1.3%	inactive	
CCOC(=O)[C@]12CCC=C1N(Cc1ccco1)C(=O)[C@H](CC(=O)NCc1cccc(C(F)(F)F)c1)C2	1.6%	inactive	
O[C@H]1CN(Cc2cccs2)[C@@H](c2ccc(Cl)cc2)C[C@@H]1n1cc(C2CC2)nn1	1.3%		3.49% (inactive)
CC(C)N1C(=O)c2ccccc2NC(=O)C1C(=O)NCc1cccs1 (stereo unspecified)	2.7%	inactive	
O=C(C(=O)N1CCN(c2ccccc2)CC1)c1ccc2c(c1)OCO2	1%	inactive	
CN1OC[C@@H]2CN(C(=O)C(C)(C)C)[C@H](c3ccc(-n4ccnc4)cc3)C[C@@H]21	0.2%	inactive	
CC1CCCCN1C(=O)Cn1c(=O)oc2cc(S(=O)(=O)N3CCCCC3)ccc21 (stereo unspecified)	6.7%		53.2% (active)
CN(CCO)C(=O)c1nc[nH]c1C(=O)N(C)Cc1ccccc1	0.2%	inactive	
COc1ccc(-c2nc3cc(C)ccn3c2NC2CCCCC2)cc1SC1CCCCC1	2.4% and 7.4%		300% (active) and 217% (active)
Cc1ccc(C(=O)Nc2ncccc2C)cc1S(=O)(=O)N1CCOCC1	0.8%	inactive	
Nc1ccccc1SC(C[N+](=O)[O-])c1ccccc1 (stereo unspecified)	1.1%	inactive	
O=C(O)COc1nsnc1N1CCOCC1	0%	inactive	

Compound	GFP+ MAC1+ double positive	outcome	normalized GFP-positive differentiation
Cc1ccc(-c2c(N)nc3ncccn23)cc1	1.5%	inactive	
CN(C(=O)c1cccc([N+](=O)[O-])c1)c1ccccc1C(=O)NCc1ccccc1	2.5%		45.3% (active)
CC1CN(Cc2ccccc2)C(=S)NC1=O (stereo unspecified)	0.4%	inactive	
CC1(C)OC(=O)C2=C(C[C@@H](C3CC3)O[C@H]2c2ccc(Cl)cc2)O1	1.4%	inactive	
Cc1cc2nc(-c3ccco3)c(Cc3cccc(F)c3)n2c(C)c1Br	0.9%	inactive	
O=c1[nH][nH]c2c1[C@H](c1ccc(Cl)cc1)O[C@H](CCc1ccccc1)C2	0.6%	inactive	
CCOc1nc(-c2ccc(OC)cc2)ccc1-c1noc(-c2cc(OC)c(OC)c(OC)c2)n1	26.5%		69% (active)
COC(=O)c1ccc2nc(-c3ccccc3)c(Cc3ccc(OC)cc3C)n2c1	1.4%	inactive	
CCOc1ccc(CCN2C(=O)C(=O)N([C@@H](Cc3ccc(O)cc3)CN3CCC[C@H]3CN3C(=O)C(=O)NC[C@@H]3CC(C)C)C[C@@H]2Cc2ccccc2)cc1	1%	inactive	
CC(C)(C)NC(=O)C(CCc1ccccc1)n1c(=O)c(-c2ccccc2)nc2ccccc21 (stereo unspecified)	3.2%	inactive	
CCN(Cc1cc2cc(C)ccc2[nH]c1=O)S(=O)(=O)c1ccccc1	0.4%	inactive	
c1ccc(C[C@H]2CNCCN2CCC23CC4CC(CC(C4)C2)C3)cc1	4%		18.5% (active)
CSc1ccc(CN2CCC2(C)C(=O)Nc2ccc(C)c(O)c2)cc1 (stereo unspecified)	0.4%	inactive	
Cc1ccc(Nc2nc(Cl)c(C=O)s2)cc1	1.3%		146% (active)
CCOC(=O)[C@]12CCCC=C1N(Cc1cccc3ccccc13)C(=O)[C@H](CC(=O)NCC13CC4CC(CC(C4)C1)C3)C2	2.1%	inactive	
CC(C)c1nc(SCC(=O)Nc2cccc(C(=O)O)c2)c2c3c(sc2n1)CCCC3	1.4%	inactive	
Cc1nc(Nc2ccccc2F)c2nnn(Cc3ccccc3Cl)c2n1	0.5%	inactive	
O=C(Nc1ccc(F)cc1)Nc1nnc([C@H]2C[C@H](O)[C@@H](CO)O2)s1	0.6%	inactive	
COc1cccc(CN(C)C(=O)CC[C@H]2O[C@@H](n3cnc4c(NC(=O)c5ccccc5)ncnc43)[C@H](O)[C@@H]2O)c1	0.5%	inactive	
COc1ccc(C2(O)C(=O)Nc3ccccc32)cc1 (stereo unspecified)	0.4%	inactive	
CCc1nc2ccc(C(=O)NC3CCN(Cc4ccccc4)CC3)cn2c1N(CC)CCOC	1.3%	inactive	
N#CC1=C(N)Oc2c(ccc3cccnc23)C1c1ccncc1 (stereo unspecified)	0%	inactive	

Compound	GFP+ MAC1+ double positive	outcome	normalized GFP-positive differentiation
CC1(C(=O)NS(=O)(=O)Cc2cccc(Cl)c2)CCN1C(=O)Cc1ccc(Cl)cc1Cl (stereo unspecified)	0.5%	inactive	
COC(=O)Cc1c(-c2[nH]c3ccccc3c2CC(=O)OC)[nH]c2ccccc12	17.1%		207% (active)
Cc1[nH]c(=O)c(C(=O)/C=C/c2ccccc2)c2c1CCCC2	10.9%		31.7% (active)
COc1ccc(NC(=O)[C@H](NC(=O)[C@@H]2Cc3ccccc3CN2)c2ccccc2)cc1	3.2%	inactive	
Fc1cccc(Cc2c(-c3cccc(Cl)c3)nc3ccc(Br)cn23)c1	0.4%	inactive	
CCOC(=O)C(C(=O)c1ccccc1)C(c1ccccc1)c1nccc2ccccc12 (stereo unspecified)	0.2%	inactive	
CCN(CC)C(=O)CSC(Nc1cccc(F)c1)=C(C#N)C#N	2.2%		143% (active)
CCOC(=O)C1=CC[C@@H](c2ccccc2)N(S(=O)(=O)c2ccc(C)cc2)[C@H]1c1ccc(CC)cc1	0.9%	inactive	
COc1ccc(/C=C(\C#N)C(=O)NCCCn2ccnc2)cc1	0.1%	inactive	
Cc1ccc(CN2CC(N3CCC(Cc4ccccc4)CC3)CS2(=O)=O)cc1 (stereo unspecified)	1.6%	inactive	
CN(C)CCNC(=O)c1cccc(-c2cnc3c(NC=O)cc(-c4cccc(C(F)(F)F)c4)cn23)c1	2.2%	inactive	
COC(=O)[C@@]12C[C@@H](CC(=O)NCCCCc3ccccc3)C(=O)N(CCc3ccc(OC)c(OC)c3)C1=CCC(C)(C)C2	1.6%	inactive	
Cc1ccc(Nc2ccccc2N)cc1	0.6%		231% (active)
CC1=C(C(=O)N2CCOCC2)CC(CC(=O)NCc2cccs2)C(=O)N1CCCN1CCCC1=O (stereo unspecified)	1.4%	inactive	
COC(=O)[C@]12CCCCC=C1N(Cc1ccccc1)C(=O)[C@H](CC(=O)NCc1ccc(C)o1)C2	1.2%	inactive	
CC(C)C[C@H]1CNC(=O)C(=O)N1C[C@H]1CCCN1C[C@H](Cc1ccc(O)cc1)N1C[C@H](CC(C)C)N(CC2CCCCCC2)C(=O)C1=O	1.3%	inactive	
CCCc1nc(NCc2ccc3c(c2)OCO3)c2nnn(Cc3ccccc3Cl)c2n1	0.8%	inactive	
CCOC(=O)c1cc2cc(OC)ccc2n1C1CCN(C)CC1	0.3%	inactive	
O=S1(=O)C[C@@H](N2CCN(CCO)CC2)[C@H](COCc2ccccc2)N1	0.9%	inactive	
NNC(=O)c1oc2nc(-c3ccccc3)cc(-c3ccco3)c2c1N	1%		38.1% (active)
CC(=O)C1=CCC(c2ccccc2)N(S(=O)(=O)c2ccc(C)cc2)C1 (stereo unspecified)	1.6%	inactive	
COc1ccccc1N1CCN(C(=O)c2cc3c(-c4ccc(Cl)cc4)nn(C)c3s2)CC1	3.7%	inactive	

Compound	GFP+ MAC1+ double positive	outcome	normalized GFP-positive differentiation
O=C(Nc1ccccc1N1CCOCC1)c1ccncc1	1.1%	inactive	
O=c1nc(NO)ccn1C1CCCO1 (stereo unspecified)	1.8%	inactive	
COCCNC(=O)C1CCCN(Cc2ccccc2Cl)CC1 (stereo unspecified)	0.5%	inactive	
COc1cc(/C=C2/SC(=S)N(Cc3ccccc3)C2=O)cc(OC)c1O	6.9%		111% (active)
CCCCn1c(N)c(N(CC)C(=O)c2ccc(N(C)S(=O)(=O)c3ccc(C)cc3)cc2)c(=O)[nH]c1=O	1.1%	inactive	
COc1ccc(S(=O)(=O)NC(=O)C2(C)CCN2C(=O)COc2ccc(Cl)cc2)cc1 (stereo unspecified)	0.8%	inactive	
O=C(NCC1CCCCC1)NCC1CCCCC1	5.3%		9.67% (active)
Cc1ccc(C(=O)OCC(=O)N2CCCCCC2)cc1S(=O)(=O)N1CCOCC1	0.9%	inactive	
O=C(c1cc(-c2ccco2)nc2ccccc12)N(Cc1nnc(-c2ccc(Cl)cc2)o1)C1CC1	1.9%		11.9% (active)
O=S1(=O)CC(N2CCC(Cc3ccccc3)CC2)CN1Cc1ccccc1 (stereo unspecified)	1.3%	inactive	
CC1(C(=O)O)CCCN(C(=O)/C=C/c2ccccc2)C1 (stereo unspecified)	2.1%	inactive	
COc1ccc(CCCNC(=O)C2Cc3c(-c4cccc(C(N)=O)c4)ccnc3O2)cc1 (stereo unspecified)	0.5%	inactive	
COc1ccccc1C(=O)N/C(=C/c1ccco1)C(=O)Nc1ccc(C(=O)O)cc1	1.5%	inactive	
Cc1c(-c2ccccc2)cn2c1-c1ccc(C)n1CC2	1.4%		31.7% (active)
CC(C)C1Cc2[nH][nH]c(=O)c2C(c2ccc(Cl)cc2)O1 (stereo unspecified)	1.1%	inactive	
COc1ccc(-c2nc3cnccn3c2NC2CCCCC2)cc1-c1cccc(Cl)c1	2.8% and 1.8%	inactive	
CC(=O)N(CCCN(C)C)c1nc2ccc(C)cc2s1	0.6%		33.5% (active)
Fc1cccc(Cl)c1COc1ccc(-c2nnco2)cc1	1.8%	inactive	
Cc1ccc2c(Cl)c(C(=O)NCCCn3ccnc3)sc2c1	0.5%	inactive	
CNC(=S)N/N=C/c1ccc(OCc2ccccc2)c(Br)c1	0.2%	inactive	
CCOc1ccc(/C=C(/C#N)c2nnc(N3CCOCC3)n2-c2ccccc2)cc1OC	0.8%	inactive	
COc1ccc2nc(N3C(=O)C(O)=C(C(=O)c4ccco4)C3c3ccco3)sc2c1 (stereo unspecified)	0.8%	inactive	
